PubChem BioAssay (Tox21)
A number with no mark means an inactive call. Records with an inconclusive call do not appear. Where a call stands in place of a potency, no number is given. Active and inactive are the calls of the source. Unless noted, calls follow the shape of the full dose curve.

Assays:
[1] = Nuclear factor erythroid 2-related factor 2/antioxidant responsive element (Nrf2/ARE) small molecule agonists: qHTS cell viability counter screen in human keratinocytes (AID 1919968; active = well fitted curve in the direction sought with a large enough effect in the repeat runs; an effect the other way counts as inactive or inconclusive; also: nearly all actives have a fitted effect of over 55% in size; also: potency is read from the fitted curve at half-maximal effect)
Procedure, shortened: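 Viability counter-screen: KeratinoSens reporter cells, DMSO-delivered compounds, 23 h at 37 C, CellTiter-Fluor fluorescence.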

[2] = Nuclear factor erythroid 2-related factor 2/antioxidant responsive element (Nrf2/ARE) small molecule agonists: luciferase reporter gene qHTS assay in human keratinocytes (AID 1919969); also: nearly all actives have a fitted effect of over 35% in size; also: potency is read from the fitted curve at half-maximal effect
[3] = molecular target: KiSS-1 receptor (Homo sapiens) (UniProt Q969F8); assay: Human kisspeptin (KISS1R) small molecule agonists, calcium flux assay in KISS1R-HEK293 cells (AID 1920064; active = well fitted curve in the direction sought with a large enough effect in the repeat runs; an effect the other way counts as inactive or inconclusive; also: potency is read from the fitted curve at half-maximal effect)
Procedure, shortened: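 Intracellular calcium mobilization in KISS1R-HEK293 cells was recorded by fluorescence (Ex/Em 480/540) for 3 min following compound addition to cells pre-loaded 1 h with calcium dye.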

[4] = G protein-coupled receptor (GPCR) small molecule agonists, calcium flux assay: HEK293 wild type cell line counter screen (AID 1920065); also: potency is read from the fitted curve at half-maximal effect
Procedure, shortened: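 In this agonist-mode screen, ATP is the positive control and DMSO the vehicle. Cells grow 18 h before a 1 h dye incubation at 37 C; signal is taken at Ex/Em 480/540 over 3 min.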

[5] = p53 small molecule agonists, cell-based qHTS assay with human liver microsomes (AID 1963577)
Procedure, shortened: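 p53RE-bla reporter cells were pre-incubated 5 h at 37 C, then treated with compounds plus human liver microsomes (0.5 mg/mL final) and NADPH (0.5 mg/mL final) for 16 h at 37 C. Beta-lactamase activity was read by LiveBLAzer fluorescence after 2 h at room temperature.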

[6] = p53 small molecule agonists, cell-based qHTS assay with rat liver microsomes (AID 1963578)
Procedure, shortened: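 p53RE-bla cells were exposed to compounds together with rat liver microsomes (0.5 mg/mL final) and NADPH (0.5 mg/mL final) for 16 h at 37 C, then read by LiveBLAzer beta-lactamase fluorescence after 2 h at room temperature.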

[7] = p53 small molecule agonists, cell-based qHTS assay with human liver microsomes: qHTS cell viability counter screen (AID 1963579); also: nearly all actives have a fitted effect of over 45% in size; also: potency is read from the fitted curve at half-maximal effect
Procedure, shortened: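 p53RE-bla cells (4,000/well) were pre-incubated 5 h at 37 C, then given compounds in DMSO plus human liver microsomes (0.5 mg/mL final) and NADPH (0.5 mg/mL final) for 16 h at 37 C. Viability was read by CellTiter-Glo luminescence.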

[8] = p53 small molecule agonists, cell-based qHTS assay with rat liver microsomes: qHTS cell viability counter screen (AID 1963580); also: nearly all actives have a fitted effect of over 45% in size; also: potency is read from the fitted curve at half-maximal effect
Procedure, shortened: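 p53RE-bla HCT-116 cells were exposed 16 h at 37 C to compounds with rat liver microsomes (0.5 mg/mL) and NADPH (0.5 mg/mL). Viability was measured in the same wells as ATP content by CellTiter-Glo luminescence.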

[9] = p53 small molecule agonists, cell-based qHTS assay: qHTS cell viability counter screen (AID 1963581); also: nearly all actives have a fitted effect of over 45% in size; also: potency is read from the fitted curve at half-maximal effect
Procedure, shortened: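 Compounds are pinned onto HCT-116 p53RE-bla cells and left 16 h at 37 C. Following the reporter FRET read, ATP is quantified by CellTiter-Glo luminescence after 30 min at room temperature.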

[10] = p53 small molecule agonists, cell-based qHTS assay (AID 1963582; active = well fitted activation curve with a large enough effect in the signal ratio in the repeat runs, not every such curve was filed as active; the % refers to the signal ratio)
Procedure, shortened: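 Agonist activity was scored from beta-lactamase FRET fluorescence in p53RE-bla cells treated 16 h at 37 C with compounds in DMSO, substrate incubation being 2 h at room temperature.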

[11] = cAMP Responsive Elements (CRE) small molecule antagonists, cell-based qHTS assay (AID 1963591; active = well fitted inhibition curve with a large enough effect in the signal ratio in the repeat runs, not every such curve was filed as active; the % refers to the signal ratio)
Procedure, shortened: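 qHTS in CRE-bla HEK 293T cells: compound in DMSO, then 0.25 uM NKH477 (final), 3 h at 37 °C/5% CO2; beta-lactamase FRET read-out after 2 h substrate incubation.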

[12] = molecular target: D(2) dopamine receptor (Homo sapiens) (UniProt P14416); assay: Dopamine D2 receptor (DRD2) small molecule agonists, cell-based qHTS assay (AID 1963594); also: nearly all actives have a fitted effect of over 35% in size; also: potency is read from the fitted curve at half-maximal effect
Procedure, shortened: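 HEK293 cells stably expressing human DRD2, pre-treated with PDE inhibitor Ro20-1724 (0.1 mM final) and compound 10 min at room temperature, then stimulated with NKH477 (200nM […]) for 30 min. cAMP read by HTRF (665/620 nm).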

[13] = molecular target: 5-hydroxytryptamine receptor 2A (Homo sapiens) (UniProt P28223); assay: 5-hydroxytryptamine receptor 2A (HTR2A) small molecule antagonists, cell-based qHTS assay (AID 1963586); also: nearly all actives have a fitted effect of over 45% in size
Procedure, shortened: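 Antagonist-mode intracellular calcium assay: DOI (4 nM) added after 5 min compound pre-incubation at room temperature to dye-loaded HTR2A-CHO cells. Fluorescence followed for 3 min, sampled every second.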

[14] = molecular target: 5-hydroxytryptamine receptor 2A (Homo sapiens) (UniProt P28223); assay: 5-hydroxytryptamine receptor 2A (HTR2A) small molecule agonists, cell-based qHTS assay (AID 1963587); also: nearly all actives have a fitted effect of over 30% in size; also: potency is read from the fitted curve at half-maximal effect
Procedure, shortened: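 CHO cells stably expressing human HTR2A, plated 18 h, loaded with calcium dye 1 h at 37 C. Agonist mode: compounds added and intracellular calcium fluorescence recorded kinetically for 2 min at 1 sec intervals.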

[15] = molecular target: Muscarinic acetylcholine receptor M1 (Homo sapiens) (UniProt P11229); assay: Cholinergic receptor muscarinic 1 (CHRM1) small molecule antagonists, cell-based qHTS assay (AID 1963588); also: nearly all actives have a fitted effect of over 40% in size
Procedure, shortened: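 CHRM1-CHO calcium-flux assay, antagonist mode. Cells were seeded 18 h, dye-loaded 1 h at 37 C and given compound for 5 min at RT, then acetylcholine was added at 50nM. FDSS fluorescence was read 3 min; 15 concentrations, three runs.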

[16] = molecular target: Muscarinic acetylcholine receptor M1 (Homo sapiens) (UniProt P11229); assay: Cholinergic receptor muscarinic 1 (CHRM1) small molecule agonists, cell-based qHTS assay (AID 1963589); also: nearly all actives have a fitted effect of over 35% in size; also: potency is read from the fitted curve at half-maximal effect
Procedure, shortened: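 Stable CHRM1-CHO cells (human receptor) were incubated 18 h, dye-loaded for 1 h at 37 C and exposed to test compounds for agonist activity, with calcium-dependent fluorescence followed kinetically.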

[17] = cAMP Responsive Elements (CRE) small molecule agonists, cell-based qHTS assay (AID 1963590)
Procedure, shortened: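 FRET-based beta-lactamase readout (LiveBLAzer B/G, 2 h RT) quantified CRE activation in HEK 293T CRE-bla cells after 3 h treatment with DMSO-dissolved compounds.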

[18] = molecular target: Beta-2 adrenergic receptor (Homo sapiens) (UniProt P07550); assay: Adrenergic beta2 receptor (ADRB2) small molecule antagonists, cell-based qHTS assay (AID 1963592); also: nearly all actives have a fitted effect of over 50% in size; also: potency is read from the fitted curve at half-maximal effect
Procedure, shortened: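 Cells (CHO, stable ADRB2 overexpression) incubated 18-20hr at 37C; compounds added from DMSO; agonist mix (1nM isoproterenol, 100uM IBMX, 25uM Ro-20-1724) added; 0.5hr RT; d2-cAMP and anti-cAMP-cryptate added; 1hr RT; 665/615 nm read.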

[19] = molecular target: D(2) dopamine receptor (Homo sapiens) (UniProt P14416); assay: Dopamine D2 receptor (DRD2) small molecule antagonists, cell-based qHTS assay (AID 1963595; active = well fitted inhibition curve with a large enough effect in the signal ratio in the repeat runs, with a control signal flat; the % refers to the signal ratio; also: potency is read from the fitted curve at half-maximal effect)
Procedure, shortened: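 HTRF cAMP read-out at 665 and 620 nm emission (340 nm excitation). Antagonist mode: compounds were tested against 12 nM quinpirole in DRD2-HEK293 cells, with 200 nM NKH477 raising cAMP and 0.1 mM Ro20-1724 blocking its breakdown.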

[20] = molecular target: Beta-2 adrenergic receptor (Homo sapiens) (UniProt P07550); assay: Adrenergic beta2 receptor (ADRB2) small molecule agonists, cell-based qHTS assay (AID 1963593);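 also: CHO cells stably overexpressing human ADRB2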
Procedure, shortened: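 CHO cells stably over-expressing ADRB2 were plated overnight at 37C, then dosed with compounds plus a stimulation mix containing 100uM IBMX and 25uM Ro-20-1724 for 0.5hr at room temperature. cAMP was measured by HTRF competition, 1hr.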

Beta-2 adrenergic receptor (Homo sapiens), sequence (P07550 whole entry, looked up): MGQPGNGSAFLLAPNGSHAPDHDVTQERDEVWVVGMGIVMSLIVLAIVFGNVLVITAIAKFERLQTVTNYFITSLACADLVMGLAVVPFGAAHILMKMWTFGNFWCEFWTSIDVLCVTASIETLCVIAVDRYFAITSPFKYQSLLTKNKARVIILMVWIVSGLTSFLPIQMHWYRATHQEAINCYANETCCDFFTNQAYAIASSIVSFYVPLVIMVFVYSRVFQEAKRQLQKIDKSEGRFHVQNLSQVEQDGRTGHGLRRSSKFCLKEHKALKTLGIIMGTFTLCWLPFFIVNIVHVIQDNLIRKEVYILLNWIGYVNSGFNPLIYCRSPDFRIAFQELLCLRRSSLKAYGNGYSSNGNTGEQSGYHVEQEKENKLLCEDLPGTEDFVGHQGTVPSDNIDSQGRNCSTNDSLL
KiSS-1 receptor (Homo sapiens), sequence (Q969F8 whole entry, looked up): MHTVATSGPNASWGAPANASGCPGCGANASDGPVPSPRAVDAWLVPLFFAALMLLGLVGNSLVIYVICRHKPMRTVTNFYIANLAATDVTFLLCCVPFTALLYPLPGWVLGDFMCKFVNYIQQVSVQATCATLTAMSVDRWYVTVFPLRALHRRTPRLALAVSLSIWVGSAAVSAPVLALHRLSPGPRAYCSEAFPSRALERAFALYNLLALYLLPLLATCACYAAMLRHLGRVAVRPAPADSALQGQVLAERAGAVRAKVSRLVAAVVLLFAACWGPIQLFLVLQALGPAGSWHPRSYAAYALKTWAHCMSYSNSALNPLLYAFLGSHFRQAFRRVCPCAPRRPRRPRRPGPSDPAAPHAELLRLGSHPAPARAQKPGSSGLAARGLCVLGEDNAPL
5-hydroxytryptamine receptor 2A (Homo sapiens), sequence (P28223 whole entry, looked up): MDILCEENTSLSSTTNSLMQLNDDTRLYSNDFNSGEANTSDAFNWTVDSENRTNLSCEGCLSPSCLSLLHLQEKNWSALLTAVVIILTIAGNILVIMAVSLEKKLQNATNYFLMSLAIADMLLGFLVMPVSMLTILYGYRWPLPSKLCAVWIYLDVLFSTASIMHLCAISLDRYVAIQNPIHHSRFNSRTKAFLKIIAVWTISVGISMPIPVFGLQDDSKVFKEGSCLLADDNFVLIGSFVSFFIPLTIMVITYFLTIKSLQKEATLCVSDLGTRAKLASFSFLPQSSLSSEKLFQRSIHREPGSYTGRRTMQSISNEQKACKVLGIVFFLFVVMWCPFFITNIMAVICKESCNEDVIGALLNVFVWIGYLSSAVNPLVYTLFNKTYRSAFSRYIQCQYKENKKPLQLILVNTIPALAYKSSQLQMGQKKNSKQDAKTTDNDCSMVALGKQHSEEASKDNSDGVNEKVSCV
D(2) dopamine receptor (Homo sapiens), sequence (P14416 whole entry, looked up): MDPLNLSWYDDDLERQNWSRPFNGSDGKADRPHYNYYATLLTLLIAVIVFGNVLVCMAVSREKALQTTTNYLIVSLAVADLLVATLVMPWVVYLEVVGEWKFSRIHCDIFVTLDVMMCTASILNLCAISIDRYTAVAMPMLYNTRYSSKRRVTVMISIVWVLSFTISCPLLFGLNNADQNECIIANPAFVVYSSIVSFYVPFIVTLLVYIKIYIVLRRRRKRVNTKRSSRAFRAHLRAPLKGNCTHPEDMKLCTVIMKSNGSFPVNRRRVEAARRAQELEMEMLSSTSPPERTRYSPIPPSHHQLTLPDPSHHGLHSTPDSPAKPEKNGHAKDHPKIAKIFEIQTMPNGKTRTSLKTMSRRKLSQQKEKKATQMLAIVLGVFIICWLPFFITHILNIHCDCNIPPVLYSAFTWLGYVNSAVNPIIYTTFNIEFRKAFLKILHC
Muscarinic acetylcholine receptor M1 (Homo sapiens), sequence (P11229 whole entry, looked up): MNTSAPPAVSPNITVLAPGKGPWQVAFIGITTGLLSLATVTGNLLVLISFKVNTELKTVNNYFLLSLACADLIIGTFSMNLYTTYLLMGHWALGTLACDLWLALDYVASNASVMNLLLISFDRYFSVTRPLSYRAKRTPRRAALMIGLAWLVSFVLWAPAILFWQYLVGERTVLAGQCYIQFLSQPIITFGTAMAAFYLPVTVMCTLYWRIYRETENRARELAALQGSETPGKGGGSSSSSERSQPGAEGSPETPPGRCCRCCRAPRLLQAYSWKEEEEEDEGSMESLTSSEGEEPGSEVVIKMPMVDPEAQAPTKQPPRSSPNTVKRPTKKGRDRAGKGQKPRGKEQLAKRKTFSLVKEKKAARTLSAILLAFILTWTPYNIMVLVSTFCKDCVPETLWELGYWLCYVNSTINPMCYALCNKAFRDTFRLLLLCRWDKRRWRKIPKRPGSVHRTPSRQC

With `CC(C)(C)NCC(O)c1cc(Cl)c(N)c(Cl)c1` (stereo not given) the Potency [1] was “inactive”, the Potency [2] was “inactive” and the Potency [3] was “inactive”. For the same compound, the Potency [4] was “inactive”, the Potency [5] was “inactive” and the Potency [6] was “inactive”. For the same compound, the Potency [7] was “inactive”, the Potency [8] was “inactive” and the Potency [9] was “inactive”. For the same compound, the Potency [10] was “inactive”, the Potency [11] was “inactive” and the Potency [12] was “inactive”.

For `CNC(=O)/C=C(\C)OP(=O)(OC)OC`, the Potency [1] was “inactive”, the Potency [2] was “inactive” and the Potency [4] was “inactive”. For the same compound, the Potency [8] was “inactive”, the Potency [9] was “inactive” and the Potency [13] was “inactive”. For the same compound, the Potency [14] was “inactive”, the Potency [15] was “inactive” and the Potency [16] was “inactive”. The Potency [17] was “inactive”, the Potency [11] was “inactive” and the Potency [18] was “inactive”. The Potency [12] was “inactive” and the Potency [19] was “inactive”.

For `CC(C)CC#N`, the Potency [1] was “inactive”, the Potency [2] was “inactive” and the Potency [4] was “inactive”. For the same compound, the Potency [7] was “inactive”, the Potency [8] was “inactive” and the Potency [9] was “inactive”. The Potency [13] was “inactive”, the Potency [14] was “inactive” and the Potency [15] was “inactive”. The Potency [16] was “inactive”, the Potency [17] was “inactive” and the Potency [11] was “inactive”. For the same compound, the Potency [18] was “inactive”, the Potency [12] was “inactive” and the Potency [19] was “inactive”.

With `CC(=O)[O][Sn]([c]1ccccc1)([c]1ccccc1)[c]1ccccc1` the Potency [1] was 0.0486 µM (active), the Potency [2] was 0.0193 µM (active) and the Potency [3] was 49 µM (active). For the same compound, the Potency [4] was 38.9 µM (active), the Potency [5] was “inactive” and the Potency [6] was “inactive”. For the same compound, the Potency [7] was 6.46 µM (active), the Potency [8] was 1.62 µM (active) and the Potency [9] was 10.2 µM (active). The Potency [14] was 24.5 µM (active), the Potency [16] was 24.5 µM (active) and the Potency [18] was 61.1 µM (active). For the same compound, the Potency [12] was 52.4 µM (active) and the Potency [19] was 3.06 µM (active).

For `O=[N+]([O-])c1ccc(CCl)cc1`, the Potency [1] was “inactive”, the Potency [2] was 60.1 µM (active) and the Potency [3] was “inactive”. The Potency [4] was “inactive”, the Potency [5] was “inactive” and the Potency [6] was “inactive”. The Potency [7] was “inactive”, the Potency [8] was “inactive” and the Potency [9] was “inactive”. For the same compound, the Potency [10] was “inactive”, the Potency [14] was “inactive” and the Potency [15] was “inactive”. For the same compound, the Potency [16] was “inactive”, the Potency [17] was “inactive” and the Potency [11] was “inactive”. For the same compound, the Potency [18] was “inactive”, the Potency [12] was “inactive” and the Potency [19] was “inactive”.

In the case of `CCCCN(CCCC)C(=S)[S-].CCCCN(CCCC)C(=S)[S-].[Ni+2]`, the Potency [1] is reported as 8.42 µM (active), the Potency [2] is reported as 2.99 µM (active) and the Potency [4] is reported as “inactive”. For the same compound, the Potency [7] was “inactive”, the Potency [9] was “inactive” and the Potency [13] was “inactive”. The Potency [14] was “inactive”, the Potency [15] was “inactive” and the Potency [16] was “inactive”. For the same compound, the Potency [17] was “inactive”, the Potency [11] was “inactive” and the Potency [18] was “inactive”. For the same compound, the Potency [20] was “inactive”, the Potency [12] was “inactive” and the Potency [19] was “inactive”.

For `C[N+]1(C)[C@@H]2CC[C@H]1CC(OC(=O)C(CO)c1ccccc1)C2` (stereo not given in full), the Potency [1] was “inactive”, the Potency [2] was “inactive” and the Potency [3] was “inactive”. The Potency [4] was “inactive”, the Potency [5] was “inactive” and the Potency [6] was “inactive”. The Potency [7] was “inactive”, the Potency [8] was “inactive” and the Potency [9] was “inactive”. For the same compound, the Potency [13] was “inactive”, the Potency [14] was “inactive” and the Potency [16] was “inactive”. For the same compound, the Potency [11] was “inactive”, the Potency [18] was “inactive” and the Potency [20] was “inactive”. For the same compound, the Potency [12] was “inactive” and the Potency [19] was “inactive”.
